Experimental findings from PubChem BioAssay (Tox21) are described below.

“And” between values parts separate entries of the source, which are not always exact repeats. Equal values may be shown once. Inconclusive results are not listed. A structure can be active in one record and inactive in another. The source made the active and inactive calls. Unless noted, calls come from the whole dose curve; as a rule, active = well fitted curve in the direction sought with a large enough effect in the repeat runs; inconclusive = weak or mixed curves; inactive = no such curve, though single readings can be large; an effect the other way counts as inactive or inconclusive.

Experiment [1] in a line: qHTS assay to identify small molecule agonists of H2AX (AID 1224845; active = well fitted activation curve with a large enough effect in the signal ratio in the repeat runs, not every such curve was filed as active; the % refers to the signal ratio). A digest of the protocol: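 Wild-type CHO-K1 cells plated overnight, then exposed 3 hr at 37C to compounds at 15 concentrations (0.76% DMSO). Lysed, then HTRF anti-pH2AX(S139)-cryptate/anti-H2AX-d2 detection after 24 hr at room temperature; emissions 665 and 620 nm.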
(Quantitative high-throughput screening tests each substance at several concentrations.)

A short description of experiment [2]: qHTS assay to identify small molecule agonists of H2AX - cell viability counter screen (AID 1224847; calls by dose curve; note: nearly all actives have a fitted effect of over 30% in size; note: potency is the fitted concentration of half-maximal effect). A digest of the protocol:
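Cells plated first: CHO-K1, 1000 per well in 10% FBS medium, incubated overnight at 37C. Then 15-point compound titration added (final DMSO 0.76%) for 3 hr. Finally CellTiter-Glo added and luminescence read.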

Experiment [3] can be described thus: qHTS RealTime-Glo MT Cell Viability Assay in HepG2 cells - 24 hour (AID 1224867). Note: nearly all actives have a fitted effect of over 50% in size. Note: potency is the fitted concentration of half-maximal effect. An outline of the steps:
(§1)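 Luminescence read-out: viable HepG2 cells reduce a prosubstrate to a NanoLuc substrate, giving a signal proportional to live cell number. Reads taken at 0, 8, 16, 24, 32 and 40 h of compound exposure at 37 C.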

Experiment [4] in a line: qHTS RealTime-Glo MT Cell Viability Assay in HEK293 cells - 32 hour (AID 1224868). Note: nearly all actives have a fitted effect of over 50% in size. Note: potency is the fitted concentration of half-maximal effect. An outline of the steps:
(§2)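 Nonlytic real-time viability readout: viable cells convert prosubstrate to NanoLuc substrate, giving luminescence proportional to live cell number. HEK293, 600 cells/well, compound added after 5 h, continuous culture at 37 C.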

Experiment [5] is described as follows: A CellTox Green Cytotoxicity Assay to monitor cytotoxicity in HEK293 cells - 0 hour (AID 1224869). Note: nearly all actives have a fitted effect of over 50% in size. A digest of the protocol: (§3)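 Seeding of HEK293 cells together with cytotoxicity dye preceded a 5 h incubation at 37 C/5% CO2. Test compounds in DMSO were then added and fluorescence monitored across 40 h.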
A short description of experiment [6]: qHTS RealTime-Glo MT Cell Viability Assay in HepG2 cells - 40 hour (AID 1224870). Note: nearly all actives have a fitted effect of over 50% in size. Note: potency is the fitted concentration of half-maximal effect. An outline of the steps:
(§4)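 HepG2 cells mixed with RealTime-Glo MT reagents (NanoLuc plus cell-permeant prosubstrate) were seeded at 600 cells/well, incubated 5 h at 37 C/5% CO2, then pinned with compounds in DMSO; nonlytic luminescence tracked viability during 40 h treatment.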

A short description of experiment [7]: A CellTox Green Cytotoxicity Assay to monitor cytotoxicity in HEK293 cells - 40 hour (AID 1224871). Note: nearly all actives have a fitted effect of over 45% in size. Note: potency is the fitted concentration of half-maximal effect. An outline of the steps: as §3
The nature of experiment [8]: qHTS RealTime-Glo MT Cell Viability Assay in HEK293 cells - 16 hour (AID 1224872). Note: nearly all actives have a fitted effect of over 50% in size. Note: potency is the fitted concentration of half-maximal effect. A digest of the protocol:
as §2

Experiment [9] is described as follows: qHTS RealTime-Glo MT Cell Viability Assay in HEK293 cells - 40 hour (AID 1224874). Note: nearly all actives have a fitted effect of over 50% in size. Note: potency is the fitted concentration of half-maximal effect. The note with it: RealTime-Glo luminescence; max response: stronger effect = lower value. An outline of the steps:
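Tox21 screen in HEK293 using RealTime-Glo MT chemistry, with cells and reagent co-dispensed. Luminescence proportional to viable cell number was captured at intervals during 40 h compound exposure at 37 C.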

Experiment [10] in a line: A CellTox Green Cytotoxicity Assay to monitor cytotoxicity in HEK293 cells - 24 hour (AID 1224875). Note: nearly all actives have a fitted effect of over 45% in size. Note: potency is the fitted concentration of half-maximal effect. An outline of the steps:
as §3

Experiment [11] can be described thus: A CellTox Green Cytotoxicity Assay to monitor cytotoxicity in HepG2 cells - 16 hour (AID 1224876). Note: nearly all actives have a fitted effect of over 45% in size. Note: potency is the fitted concentration of half-maximal effect. A digest of the protocol: (§5)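 Nonlytic assay: viable cells exclude the dye, so fluorescence scales with cell death. HepG2 at 600 cells/well, compounds added after 5 h, signal read across 40 h.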
A short description of experiment [12]: qHTS RealTime-Glo MT Cell Viability Assay in HepG2 cells - 32 hour (AID 1224877). Note: nearly all actives have a fitted effect of over 55% in size. Note: potency is the fitted concentration of half-maximal effect. An outline of the steps: as §1
A short description of experiment [13]: A CellTox Green Cytotoxicity Assay to monitor cytotoxicity in HepG2 cells - 24 hour (AID 1224878). Note: nearly all actives have a fitted effect of over 45% in size. Note: potency is the fitted concentration of half-maximal effect. A digest of the protocol: as §5
Experiment [14] in a line: qHTS assay to identify small molecule agonists of the hypoxia (HIF-1) signaling pathway (AID 1224846; active = well fitted activation curve with a large enough effect in the signal ratio in the repeat runs, not every such curve was filed as active; the % refers to the signal ratio). A digest of the protocol: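 Hypoxia-pathway activation was scored as increased beta-lactamase from an HRE-controlled reporter in ME-180 cells; plated at 2,000 cells per well with 0.5% dialyzed FBS, they were exposed 17 hrs to compounds and then given CCF4-AM.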
A short description of experiment [15]: A CellTox Green Cytotoxicity Assay to monitor cytotoxicity in HepG2 cells - 40 hour (AID 1224879). Note: nearly all actives have a fitted effect of over 40% in size. Note: potency is the fitted concentration of half-maximal effect. A digest of the protocol:
as §5

The nature of experiment [16]: qHTS assay to identify small molecule antagonists of the estrogen related receptor (ERR) signaling pathway from Tox21 library (AID 1224848). Note: nearly all actives have a fitted effect of over 50% in size. An outline of the steps: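 Screening used an ERR reporter line supplied by NTP, exposed for 18 h at 37 C to library compounds delivered in DMSO. Signal was luciferase luminescence developed with ONE-Glo at room temperature for 30 min.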

The nature of experiment [17]: qHTS assay to identify small molecule agonists of the estrogen related receptor (ERR) signaling pathway from Tox21 library (AID 1224849; calls by dose curve; note: nearly all actives have a fitted effect of over 15% in size). The note with it: ERR reporter cell line, ONE-Glo luciferase, 18 h. An outline of the steps: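 Six hours post-seeding at 37 C/5% CO2, ERR cells receive DMSO-solubilised compounds; after 18 h at 37 C, ONE-Glo reagent is applied and luminescence recorded.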

The nature of experiment [18]: qHTS assay to identify small molecule agonists of the hypoxia (HIF-1) signaling pathway - cell viability counter screen (AID 1224844; calls by dose curve; note: nearly all actives have a fitted effect of over 50% in size). An outline of the steps:
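Multiplexed with the HRE beta-lactamase assay, this viability read used CellTiter-Glo luminescence (30 min, RT) on HRE-bla ME-180 cells treated 17 hrs with compounds in 0.5% dialyzed FBS medium.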

The nature of experiment [19]: qHTS RealTime-Glo MT Cell Viability Assay in HepG2 cells - 8 hour (AID 1224873). Note: nearly all actives have a fitted effect of over 55% in size. A digest of the protocol: as §4
Where [20] appears, read: at 92.4 µM (top of the series) unless noted.
% is set by controls: 0 for no effect and ±100 for the full control effect.

For the compound `O=C=Nc1ccc(Cl)cc1`, the Potency entry in experiment [1], in experiment [2], in experiment [3], in experiment [4], in experiment [5] and in [6] was “inactive” each time. Moreover, the Potency result in experiment [7], in experiment [8], in experiment [10], in experiment [11], in experiment [12] and in experiment [13] was “inactive” each time. Besides, the max response in [9] was -3% (inactive).
Regarding `COC(N)=O`, the Potency entry in experiment [1], in experiment [2], in [3], in [4], in experiment [5] and in experiment [6] was “inactive” each time. For the same compound, the Potency entry in experiment [7], in experiment [8], in [10], in experiment [11], in [12] and in experiment [13] was “inactive” throughout. For the same compound, the Potency entry in [15] was “inactive”. Besides, the compound was classed as inactive in [14].
For the compound `O=C(CCl)c1ccc(Cl)cc1Cl`, in experiment [14], the result was inactive. In addition, the Potency result in experiment [16] and in experiment [5] was “inactive” each time. Further, the activity change, positive = activation in [17] (at 42.5 µM (top of the series)) was -19% (inactive); in experiment [17] (at 92.4 µM (top of the series)), -9.77% (inactive). In addition, the Potency result in [3] was “inactive and 19 µM (active)”; in experiment [4] it was 3.01 µM (active); in [6] it was “inactive and 16.9 µM (active)”; in experiment [7], 8.49 µM (active); in experiment [9] it was 17.3 µM (active) and 2.39 µM (active); in experiment [10], 10.7 µM (active). Moreover, the Potency result in [11] was “inactive and 23.9 µM (active)”; in [12], “inactive and 21.3 µM (active)”; in experiment [13], “inactive and 23.9 µM (active)”; in [15], 23.9 µM (active).
As to `C=CC[C@]1(O)CC[C@H]2[C@@H]3CCC4=CC(=O)CCC4=C3C=C[C@@]21C`, the Potency in [2] was 39.1 µM (active); in experiment [4], 16.9 µM (active); in [8], 19 µM (active); in experiment [9], 19 µM (active). Besides, the activity change, positive = activation in [17] (setting [20]) is -61.2% [at 42.5 µM] (inactive). Moreover, the Potency result in [5], in experiment [10], in experiment [11], in experiment [13] and in experiment [15] was “inactive” throughout.
As to `CCOP(=S)(OCC)Oc1cc(Cl)c(Br)cc1Cl`, the Potency entry in experiment [18], in experiment [3], in experiment [4], in experiment [5], in experiment [6] and in experiment [7] was “inactive” throughout. Besides, the Potency result in experiment [8], in experiment [19], in experiment [10], in [12], in [13] and in experiment [15] was “inactive” throughout. The compound was classed as inactive in experiment [14]. The max response in experiment [9] was -15.7% (inactive).
`CC(C)(C)C(O)C(Oc1ccc(Cl)cc1)n1cncn1` (configuration not stated): the Potency result in [1], in experiment [2], in experiment [5], in experiment [10] and in experiment [12] was “inactive” each time. The result in experiment [14] was inactive. Also, the Potency in [4] was 12.3 µM (active); in experiment [7], 5.49 µM (active); in [9], 11 µM (active); in experiment [13], 43.6 µM (active); in experiment [15], 43.6 µM (active).
For the compound `CN1C(=O)C(O)N=C(c2ccccc2)c2cc(Cl)ccc21` (configuration not stated), the Potency entry in [1], in experiment [2], in experiment [16], in [3], in experiment [5] and in [6] was “inactive” in each case. Further, the Potency result in experiment [7], in [8], in [19], in experiment [10], in experiment [11] and in experiment [12] was “inactive” throughout. Further, the Potency entry in experiment [13] and in experiment [15] was “inactive” throughout. Also, the activity change, positive = activation in experiment [17] (setting [20]) was -0.379% (inactive).
